MazEF act – increases E. coli MazEF RNase cleavage of RNA; P0AE70; FAM/BHQ RNA-DNA oligo cleavage fluorescence, 5 h; 350,000 compounds, 0.32% hits; activation, % at 20 µM; in the data active = activation above about 50%
Autofluor counter – counter-screen for toxin protease inhibitors: compound fluorescence. compound autofluorescence counterscreen, microsphere flow cytometry; hits give high values. fluorescence intensity (test concentration not listed). 360,000 compounds, 3.1% hits. AID 624483; in the data active = fluorescence intensity above about 16000; inconclusive = no clear call, values can overlap the other calls
BoNT A protease – BoNT A light chain protease inhibition; multiplex microsphere protease substrate cleavage, flow cytometry; inhibition, % at 10 µM; 360,000 compounds, 0.17% hits; AID 588499; also: plate controls were buffer without enzyme for full effect and enzyme alone for no effect
BoNT F protease – inhibitors of Botulinum neurotoxin F light chain protease. AID 588497. inhibition, % at 10 µM. Multiplex microsphere protease cleavage assay, flow cytometry. 360,000 compounds, 0.22% hits; in the data active = inhibition above about 35%, passing the limit was not always enough; inconclusive = no clear call, values can overlap the other calls; also: plate controls were buffer without enzyme for full effect and enzyme alone for no effect
SSB-PriA inh – K. pneumoniae PriA-SSBct interaction inhibition. AlphaScreen SSBct-PriA binding, biotinylated peptide. inhibition, % at 33 µM. 430,000 compounds, 0.6% hits. AID 1272365; in the data active = inhibition mostly above about 37%, no sharp cut-off; inactive = mostly below about 20%;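 also: plate controls were negative control peptide for no effect and reference peptide for full effect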
Anthrax LF inh2 – anthrax lethal factor protease inhibition. P15917. multiplex microsphere protease cleavage assay, LF. inhibition, % at 10 µM. 360,000 compounds, 0.12% hits. AID 588501; also: plate controls were buffer without enzyme for full effect and enzyme alone for no effect
* marks the source's active call; other numbers are inactive results; ? = inconclusive; · = not tested or not shown; + = active, no number; ! = a repeat was not active. This is a sample that favours compounds with a hit; in the whole collection about 3.3% have one here. Rule as the data show it, unless noted: active = inhibition above about 30%; inconclusive = no clear call, values can overlap the other calls; inactive = below that.

SMILES | MazEF act | Autofluor counter | BoNT A protease | BoNT F protease | SSB-PriA inh | Anthrax LF inh2
COc1cccc(CSc2nc(CC(=O)NCc3ccco3)cc(=O)[nH]2)c1 | · | · | · | · | -3 | ·
COc1ccc(NC(=O)c2nc3ccccc3s2)cc1 | -5 | 1990 | -1 | -6 | -11 | -1
Cc1ccc(NC(=O)CSc2n[nH]c(-c3ccccn3)n2)cc1 | -1 | 5411 | 0 | -8 | 97* | 0
O=C(COC(=O)Cc1ccccc1)Nc1nnc(-c2ccccc2)o1 | 3 | ? | 1 | 8 | -3 | -2
COc1ccc(N2CCN(/C(=N\S(=O)(=O)c3ccc(C)cc3)Nc3nc(C)cc(C)n3)CC2)cc1 | 10 | 19034* | 2 | 0 | · | -3
CCc1cccc(C)c1NC(=S)NCc1ccc2[nH]c(C)cc2c1 | 1 | 2743 | 40* | -122 | 42* | -105
O=C1C(Br)=Cc2cccc3cccc1c23 | -113 | 2984 | 59* | 12 | 17 | 30*
CCOC(=O)C1CCN(C(=O)c2sc3ncnc(N4CCC(C)CC4)c3c2C)CC1 | 5 | 16307* | ? | 2 | -3 | -2
O=C(Nc1ccon1)c1cccc(S(=O)(=O)N2CCCC2)c1 | 1 | 19894* | 0 | -2 | -10 | 4
CC(C)n1c(CCCO)nc2ccccc21 | 7 | 24524* | -4 | -8 | 2 | -1
O=C(Nc1ccc(Cl)c(Cl)c1)c1ccc(=O)n(Cc2cccc(F)c2)n1 | · | · | · | · | -8 | ·
CCC(C(=O)Nc1cnccn1)c1ccccc1 (configuration not stated) | -2 | 24267* | -2 | -5 | -10 | 0
O=[N+]([O-])c1ccc(Cl)cc1Nc1ccccc1 | · | · | · | · | 56 | ·
CCCCc1c(O)nc(N2CCN(Cc3ccccc3)CC2)[nH]c1=O | 7 | 21940* | 2 | 4 | -17 | 0
Cc1ccc2nc(N3CCN(S(=O)(=O)c4ccc(C)c(Cl)c4)CC3)c(C#N)cc2c1 | -7 | 21608* | ? | 12 | -2 | 13
CC(C)c1ccc(O)c(N)c1 | 4 | 4305 | 0 | -6 | 3 | -3
COc1ccc(N2CCN(CC(=O)N3CCC(C)CC3)CC2)cc1 | 2 | 17583* | -3 | -4 | -11 | -1
O=C(OC1CCN(c2ncc(C(F)(F)F)cc2Cl)CC1)c1ccccc1 | -6 | 22198* | 1 | 0 | -17 | -3
CSC1CCN(C(=O)c2c(F)cccc2F)C1 (configuration not stated) | · | · | · | · | 6 | ·
COC(=O)CSc1nc(C)c(C(C)=O)cc1C#N | -5 | 20891* | ? | 4 | -11 | 0
Cc1ccc(OCC(=O)NN=C2CCOc3c(C)cccc32)cc1 | · | · | · | · | -36 | ·
COc1ccc(CCNC(=S)NC(=O)c2ccccc2)cc1OC | -3 | 23568* | -1 | 0 | 13 | 0
O=c1ncn(-c2ccccc2C(F)(F)F)c2ncccc12 | -5 | 3884 | -3 | -8 | -12 | -2
c1ccc(-c2cn3c(n2)SCC3)cc1 | 0 | · | · | · | 8 | ·
COc1ccc(-n2cnnc2SCC(=O)N(C)C2CCS(=O)(=O)C2)cc1 (configuration not stated) | 2 | 23013* | 0 | -3 | -7 | -2
SMILES | MazEF act | Autofluor counter | BoNT A protease | BoNT F protease | SSB-PriA inh | Anthrax LF inh2
Cc1cccc(OCCSc2nncn2C)c1 | -2 | 4165 | 0 | -3 | -16 | 1
CCCCNC(=O)CCCn1c(=S)[nH]c2cc3c(cc2c1=O)OCO3 | 5 | 20235* | ? | -3 | -1 | -3
Cc1ccc(C(=O)COc2nc(C)cc(C)c2C#N)cc1 | -5 | 22443* | -1 | -3 | -7 | 0
CCn1c(CSc2nc3ccccc3s2)nnc1SCC(N)=O | 3 | 20063* | -2 | -3 | -6 | 0
N#Cc1c(NC(=O)C2=COCCO2)sc2c1CCC2 | · | · | · | · | 0 | ·
O=[N+]([O-])c1ccc(O)c(/C=N\Nc2ccccc2)c1 | · | · | · | · | 17 | ·
O=C(CSc1nc(-c2cccs2)cc(C(F)(F)F)n1)c1ccc2c(c1)OCO2 | · | · | · | · | -17 | ·
CCOc1ccc(Cn2c3ccc(OC)cc3c3nc4ccccc4nc32)cc1 | 65* | 2285 | 5 | -2 | -20 | 2
CCCN1CCCc2cc(CCNC(=O)C(=O)Nc3ccccc3C#N)ccc21 | · | · | · | · | 25 | ·
CCN1CCN(C2=CC3=CC(=C(C#N)C#N)CCC3CC2)CC1 (configuration not stated) | + | 30604* | -8 | 48* | -14 | 6
COc1ccc(NC=C2CCc3ccccc3C2=O)cc1 | · | · | · | · | -43 | ·
Cc1noc(C)c1S(=O)(=O)NCCn1nc(-n2ccc3ccccc32)ccc1=O | · | · | · | · | 17 | ·
O=c1[nH]cnc2c1cnn2Cc1ccccc1 | 5 | 21532* | ? | 2 | -13 | -3
N#CC(=Cc1ccccn1)c1nc(-c2ccc(Cl)cc2)cs1 | 13 | 4039 | 1 | 1 | · | -3
C=CCNCCCCOc1ccc(C)cc1[N+](=O)[O-] | 7 | 4187 | 1 | 8 | 0 | 2
Cc1cccc(-n2nc3c(c2NC(=O)c2ccc(S(=O)(=O)N4CCOCC4)cc2)CSC3)c1C | -3 | 23238* | ? | 0 | -9 | 1
O=C1/C(=C/c2cccc(O)c2)SC(=S)N1CC1CCCO1 (configuration not stated) | 10 | 4226 | 0 | -7 | -6 | 3
CC1(C)CC(=O)C(C=NCCCN2CCCC2=O)=C(O)C1 | 3 | 5192 | 0 | -2 | 5 | 0
CC(=NNc1nc2ccccc2[nH]1)c1ccc(N2CCOCC2)cc1 | · | · | · | · | 54* | ·
CC(=O)Nc1ccc(Nc2ncnc3c2cnn3-c2ccc(C)cc2C)cc1 | 3 | ? | 1 | ? | -8 | ?
Cc1nnc(N/N=C\c2cccs2)[nH]c1=O | · | · | · | · | -11 | ·
Cc1cc(CNS(=O)(=O)c2ccc(N3CCCCS3(=O)=O)cc2)c(C)o1 | · | · | · | · | 1 | ·
Cc1nnc(N2C(=O)C(O)=C(C(=O)c3ccco3)C2c2ccc(C(C)C)cc2)s1 (configuration not stated) | 62* | 2618 | 0 | 3 | -3 | 3
COc1cc(CSc2nc(=O)n3cccc(C)c3n2)cc(OC)c1 | · | · | · | · | -18 | ·
Cc1ccn(-c2ccc(Nc3ccc(NC(=O)c4ccccc4Br)cc3)nn2)n1 | · | · | · | · | 35* | ·
Cc1cc(C)c2nc(N(CCN(C)C)C(=O)c3ccc4ccccc4c3)sc2c1 | 2 | 5505 | 3 | -2 | 38*! | 0
COc1cc2[nH]c(=O)n(Cc3ccc(C(=O)N4CCCCC4)cc3)c(=O)c2cc1OC | · | · | · | · | -4 | ·
O=C(OCC#CCSc1nc2ccccc2o1)c1ccco1 | -7 | 22148* | ? | 2 | -22 | -10

Screens: PubChem, several laboratories
